Shown are actives, neighbours in structure and some others; about 11% of the full set was active somewhere.
G9a inh = blocks human histone lysine methyltransferase G9a; Q96KQ7; G9a H3K9 monomethylation, AlphaScreen, 2 h; Potency, µM (titrated, usually from 102 µM), for the others: top-dose activity, negative = inhibition, usual class: inhibitors; 350,000 tested, 8.8% active; also: % is scaled to controls: 0 for no effect and ±100 for the full control effect; nearly all actives have a fitted effect of over 75% in size
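AlphaScreen read-out: biotin-H3K9 peptide (500 nM) methylation by 20 nM enzyme with 20 uM SAM, 2 h at room temperature after 15 min compound preincubation; anti-monomethyl H3K9 antibody plus donor/acceptor beads, 10 min dark.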
L3MBTL1 inh = inhibitors of human L3MBTL1 | AID 485360 | AlphaScreen L3MBTL1–H3K9me1 peptide binding | Q9Y468 | 230,000 tested, 0.66% active | Potency, µM (series often up to 57.1 µM), inactives show at the top dose activity, negative = inhibition, actives largely listed as inhibitors; also: % is scaled to controls: 0 for no effect and ±100 for the full control effect; nearly all actives have a fitted effect of over 60% in size
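Read-out is AlphaScreen signal from streptavidin donor and nickel chelate acceptor beads (10 ug/mL final each) bridging L3MBTL1 (50 nM) and biotinylated K9-monomethylated H3(1-15) peptide (75 nM), after 30 min compound exposure at room temperature.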
BAZ2B inh = BAZ2B (human) inhibition. AlphaScreen BAZ2B-H3K14Ac peptide displacement. Potency, µM (series often up to 114 µM), for the others: at the highest dose activity change, negative = inhibition, actives largely listed as inhibitors. 360,000 tested, 4.4% active; also: % is scaled to controls: 0 for no effect and ±100 for the full control effect; nearly all actives have a fitted effect of over 60% in size
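Protein-peptide AlphaScreen: BAZ2B 50 nM, b-H3K14Ac 50 nM, 1x PBS pH 7.4 + 0.01% Tween-20. Preincubation 30 min RT; cpd 30 min RT (top 110 uM); beads 20 min RT, light-protected.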
JMJD2A Tudor = blocks the human JMJD2A Tudor domain; O75164; AlphaScreen JMJD2A-Tudor / H3K4me3 peptide binding; Potency, µM (series often up to 114 µM), without a hit: top-dose activity change, negative = inhibition, hits mostly inhibitors; 390,000 tested, 4.4% active; AID 504339; also: % is scaled to controls: 0 for no effect and ±100 for the full control effect; nearly all actives have a fitted effect of over 50% in size
HP1b binding inh = HP1-beta chromodomain-methylated histone interaction inhibition; P83916; AlphaScreen HP1-beta / biotin-H3K9me3 peptide binding; Potency, µM (series often up to 114 µM), for inactives: top-dose activity change, negative = inhibition, most hits filed as inhibitors; 390,000 tested, 0.56% active; AID 540317; also: nearly all actives have a fitted effect of over 70% in size
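HP1-beta protein (50 nM final) preincubated 30 min at room temperature with biotinylated H3(1-18)K9me3 peptide (50 nM) in PBS pH 7.4, 0.01% Tween-20, then compound added for 30 min. AlphaScreen streptavidin donor/nickel chelate acceptor beads (10 ug/mL final), 30 min dark, luminescence read.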
* = called active by the depositor; ? = inconclusive; / = no result shown; [ ] = another dose, or the depositor's remark. Calls follow the shape of the dose curve; as a rule, active = well fitted inhibition curve with a large enough effect; inconclusive = small, poorly fitted or top-dose-only effect; inactive = no such curve, though single readings can be large or run the other way. Potency is read from the fitted curve at half-maximal effect.

SMILES | G9a inh | L3MBTL1 inh | BAZ2B inh | JMJD2A Tudor | HP1b binding inh
CC(C)N(Cc1cnn(C)c1)C(=O)c1ccc(OC2CCN(Cc3ccccn3)CC2)cc1 | 45µM* | / | 89µM* | -36% | 28%
CCc1ccccc1NC(=O)N1CC(CC)Oc2ccc(Cl)cc21 (centres undefined) | 32%[59 µM] | / | 20% | 30% | 113%
Cc1cccc(C)c1N1CCN(C(=O)N2CCCCC2)CC1 | / | -9% | -35% | -1% | 28%
COc1ccc(-c2ccc(C(=O)O)o2)c([N+](=O)[O-])c1 | 56µM* | -8% | ? | -6% | 17%
COc1ccc(C(=O)NCC(=O)OCC(=O)Nc2cc([N+](=O)[O-])ccc2F)cc1 | -8%[59 µM] | / | -6% | -9% | 30%
O=C(Oc1ccc(Cl)c2cccnc12)c1cccnc1 | 1% | ? | 56µM* | -26% | 45%
COc1cc(/C=N/NC(=O)c2cc(-c3cccn3C)n[nH]2)cc(OC)c1OC | / | -13% | 40µM* | ? | -32%
CN(Cc1cnccn1)C(=O)CC1C(=O)NCCN1Cc1cccc(F)c1 (centres undefined) | / | / | -6% | -23% | 16%
Cc1cc(C)cc(NC(=O)NCCc2c(C)nn(C)c2C)c1 | 3%[59 µM] | / | -6% | -12% | -5%
COc1ccc(C(=O)OCC(=O)c2ccc(C3CCCCC3)cc2)cc1 | 10%[59 µM] | 9% | 19% | 27% | 51%
Cc1ccc(/C=C2/C(=O)C3(C)CCC2C3(C)C)cc1 (centres undefined) | 11%[12.7 µM] | / | / | / | /
COc1ccc(OC)c(NC(=O)C2CCC(CNc3c(N4CCOCC4)c(=O)c3=O)CC2)c1 (centres undefined) | -4% | / | -15% | 1% | 24%
COc1ccc(-c2cn(-c3ccc(C)cc3C)c(=O)[nH]2)cc1OC | 11µM* | 17% | -19% | -9% | 33%
Nc1nc(Cl)nc2c1ncn2[C@@H]1O[C@H](CO)[C@H](O)C1F (some centres undefined) | 25%[59 µM] | / | / | / | /
CCCCOc1ccc(C2=NC(c3ccncc3)=Nc3ccc(Br)cc3N2)cc1 | ? | / | ? | -29% | 19%
O=C(CC1C(=O)NCCN1Cc1cccc(C(F)(F)F)c1)NC1CCCCCC1 (centres undefined) | 40µM* | / | -21% | -30% | 20%
O=C(Nc1cccc(F)c1)C1CCN(c2nc3ccccc3[nH]2)CC1 | 5%[59 µM] | / | -1% | 0% | 28%[57 µM]
CCn1cc(C(=O)NCCCN(C)c2ccccc2)c(=O)c2cc(S(=O)(=O)N(C)C)ccc21 | ? | -14% | ? | ? | -21%
CC(C)OC(=O)c1c(NC(=O)Cn2cnc([N+](=O)[O-])n2)sc2c1CCCC2 | 16µM* | -3% | -3% | -16% | -23%
CCN1CCc2nc(N)sc2C1 | 13µM* | 2% | -15% | 3% | -20%
O=C(CCS(=O)(=O)c1ccccc1)Nc1ccc(Cl)cn1 | 45µM* | / | ? | -20% | ?
CC1(C)Oc2ccc3ccc(=O)oc3c2/C(=C/Nc2ccccc2)C1=O | 71µM* | / | ? | ? | -22%
CCOC(=O)c1c(C2COc3ccccc3O2)csc1NC(=O)c1ccccc1 (centres undefined) | 14%[12.7 µM] | / | -1% | -1% | 64%
COc1ccc(C(=O)Nc2nc(-c3nnn(-c4ccc(F)cc4F)c3C)ns2)cc1 | 5%[59 µM] | / | -1% | -28% | 7%
COc1cc(/C=N/NC(=O)c2cccnc2)cc(Br)c1O | ? | -2% | ? | -21% | 7%
SMILES | G9a inh | L3MBTL1 inh | BAZ2B inh | JMJD2A Tudor | HP1b binding inh
Cc1cc(C(=O)Nc2ccccc2N2CCOCC2)c(C)o1 | 56µM* | -7% | 0% | -8% | 9%
CCOc1ccc2c(c1)nc(SCC(=O)c1ccc(Br)s1)n2C | 40µM* | -4% | -39% | 40µM* | -21%
COc1ccc(-c2cc(OC(=O)c3cccc(Cl)c3)c3c(C)oc(C)c3c(=O)c2)cc1 | 14µM* | / | 50µM* | ? | 1%
Cc1ccc(C)c(C(=O)COC(=O)Cn2c(C)csc2=O)c1 | 79µM* | / | -9% | -8% | 17%
Cc1ccc(S(=O)(=O)NC(C)C(=O)N2CCOCCOCCOCC2)cc1 (centres undefined) | 71µM* | / | 12% | -5% | -16%
CCNc1ccc(Br)cc(C(=O)/C=C/c2ccccc2Cl)c1=O | / | / | / | 45µM* | -35%
CN(C)c1ccc(N/C=C/C(=O)C(C)(C)C)cc1 | ? | / | 40µM* | 50µM* | -54%

Assay outcomes deposited in PubChem BioAssay by National Center for Advancing Translational Sciences (NCATS).
